Here are results for 36 compounds from PubChem BioAssay.

The subject of the first assay is Noggin (protein binding on small-molecule microarray). Nature of the assay: small molecules binding Noggin protein – biochemical, 635/667 nm fluorescence, primary screen (AID 1095).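 Further: score merges 667 nm feature fluorescence with signal to noise over triplicate slides.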 As to conditions: 635 nm fluorescence, higher = more signal.
The compound `CCOC(=O)C[C@H]1[C@H](OC(=O)c2ccc(-c3ccccc3)cc2)[C@@H](NC(=O)CC(C)C)c2cc(OCCCO)ccc2N1C(=O)c1ccc2ccccc2n1` registered a composite z-score of 0.481.
`CCOC(=O)C[C@H]1[C@H](OC(=O)c2ccc(C(=O)c3ccccc3)cc2)[C@@H](NC(=O)c2ccc3ccccc3n2)c2cc(OCCCO)ccc2N1C(=O)Cc1ccc(OC)cc1` yielded a composite z-score of 0.842.
On to `COc1ccc([Si](C)(C)[C@@H]2[C@@H](CC(=O)N(CCO)Cc3ccccc3)O[C@]3(C(=O)N(Cc4cccc(N5CCCCC5=O)c4)c4ccccc43)[C@H]2C)cc1`, for which the composite z-score was 1.45.
For the compound `COC(=O)[C@]1(CCS(=O)(=O)c2ccccc2)N=C(c2ccc(OCCCO)cc2)O[C@@H]1c1ccccc1N=[N+]=[N-]`, the composite z-score worked out at 1.22.
Turning to `COC(=O)[C@@]1(Cc2ccccc2)[C@H]2c3cc(C(=O)N4CCCC4)n(CCc4ccccn4)c3C[C@H]2CN1C(=O)c1ccccc1`, the composite z-score was 0.678.
Turning to `CCCN1C(=O)[C@@]2(Cc3ccccc31)N=C(c1ccc(OCCCO)cc1)O[C@H]2c1ccccc1`, the composite z-score came out at 0.643.
In the case of `COC(=O)[C@@]1(Cc2ccc(F)cc2)[C@H]2c3cc(C(=O)N(C)C)n(Cc4ccc(OC(F)(F)F)cc4)c3C[C@H]2CN1C(=O)c1ccccc1`, the composite z-score worked out at 0.149.
Turning to `CC(=O)N1CC2(CC2)CC1c1ccccc1` (configuration not stated), the composite z-score turned out to be 0.423.
`CC(C)[Si](C#CCCCC#N)(O[C@H](c1ccccc1)c1cn(Cc2ccccc2)nn1)C(C)C` registered a composite z-score of 0.509.
With `COCCOC(=O)N1C(=O)[C@@]2(c3cc(C#CC4(O)CCCCCC4)ccc31)[C@H](c1ccc(O)cc1)N1[C@H](c3ccccc3)[C@H](c3ccccc3)OC(=O)[C@H]1[C@@H]2C(=O)N1CCN(c2ncccn2)CC1`, the composite z-score turned out to be 0.0969.
The compound `CC1=C2[C@@H](CCc3ccccc3)OB(O)C[C@@H]2[C@@H]2C(=O)N(Cc3ccccc3)C(=O)[C@@H]2C1` came in with a composite z-score of 0.694.
With `CCOC(=O)C[C@H]1[C@H](OC(=O)Cc2ccc3c(c2)OCO3)[C@@H](NC(=O)C2CCCCC2)c2cc(OCCCO)ccc2N1C(=O)c1ccccc1`, the composite z-score amounted to 0.0367.
In turn, `COCCCNC(=O)[C@@]1(CCC(=O)OC(C)(C)C)N=C(c2ccc(OCCCO)cc2)O[C@H]1c1ccccc1N=[N+]=[N-]` displayed a composite z-score of -0.0445.
The same measure, in the same setting: for `[N-]=[N+]=Nc1ccccc1C[C@]1(C(=O)NCC(O)CO)COC(c2ccc(OCCCO)cc2)=N1` (some centres not stated) the value was -0.906; for `CCCC[C@@H](O)C1=C(COC)C[C@H]2C(=O)N(C)C(=O)[C@H]2[C@H]1CO`, 0.578.
Still for that read-out and setting: for `CCCCCCc1nc(Cc2cc(OC)c(OC)c(OC)c2)cc2c1[Si](C(C)C)(C(C)C)OC2` the value was 0.158.

The target in the next assay is Neurogenic locus notch homolog protein 3 (Homo sapiens) (UniProt Q9UM47). Description: small molecules binding NOTCH3 protein – biochemical, 635/667 nm fluorescence, primary screen (AID 1096). As to conditions: small-molecule microarray, 635 nm fluorescence, higher = more signal.
Sequence of Neurogenic locus notch homolog protein 3 (Homo sapiens) (Q9UM47 whole entry, looked up): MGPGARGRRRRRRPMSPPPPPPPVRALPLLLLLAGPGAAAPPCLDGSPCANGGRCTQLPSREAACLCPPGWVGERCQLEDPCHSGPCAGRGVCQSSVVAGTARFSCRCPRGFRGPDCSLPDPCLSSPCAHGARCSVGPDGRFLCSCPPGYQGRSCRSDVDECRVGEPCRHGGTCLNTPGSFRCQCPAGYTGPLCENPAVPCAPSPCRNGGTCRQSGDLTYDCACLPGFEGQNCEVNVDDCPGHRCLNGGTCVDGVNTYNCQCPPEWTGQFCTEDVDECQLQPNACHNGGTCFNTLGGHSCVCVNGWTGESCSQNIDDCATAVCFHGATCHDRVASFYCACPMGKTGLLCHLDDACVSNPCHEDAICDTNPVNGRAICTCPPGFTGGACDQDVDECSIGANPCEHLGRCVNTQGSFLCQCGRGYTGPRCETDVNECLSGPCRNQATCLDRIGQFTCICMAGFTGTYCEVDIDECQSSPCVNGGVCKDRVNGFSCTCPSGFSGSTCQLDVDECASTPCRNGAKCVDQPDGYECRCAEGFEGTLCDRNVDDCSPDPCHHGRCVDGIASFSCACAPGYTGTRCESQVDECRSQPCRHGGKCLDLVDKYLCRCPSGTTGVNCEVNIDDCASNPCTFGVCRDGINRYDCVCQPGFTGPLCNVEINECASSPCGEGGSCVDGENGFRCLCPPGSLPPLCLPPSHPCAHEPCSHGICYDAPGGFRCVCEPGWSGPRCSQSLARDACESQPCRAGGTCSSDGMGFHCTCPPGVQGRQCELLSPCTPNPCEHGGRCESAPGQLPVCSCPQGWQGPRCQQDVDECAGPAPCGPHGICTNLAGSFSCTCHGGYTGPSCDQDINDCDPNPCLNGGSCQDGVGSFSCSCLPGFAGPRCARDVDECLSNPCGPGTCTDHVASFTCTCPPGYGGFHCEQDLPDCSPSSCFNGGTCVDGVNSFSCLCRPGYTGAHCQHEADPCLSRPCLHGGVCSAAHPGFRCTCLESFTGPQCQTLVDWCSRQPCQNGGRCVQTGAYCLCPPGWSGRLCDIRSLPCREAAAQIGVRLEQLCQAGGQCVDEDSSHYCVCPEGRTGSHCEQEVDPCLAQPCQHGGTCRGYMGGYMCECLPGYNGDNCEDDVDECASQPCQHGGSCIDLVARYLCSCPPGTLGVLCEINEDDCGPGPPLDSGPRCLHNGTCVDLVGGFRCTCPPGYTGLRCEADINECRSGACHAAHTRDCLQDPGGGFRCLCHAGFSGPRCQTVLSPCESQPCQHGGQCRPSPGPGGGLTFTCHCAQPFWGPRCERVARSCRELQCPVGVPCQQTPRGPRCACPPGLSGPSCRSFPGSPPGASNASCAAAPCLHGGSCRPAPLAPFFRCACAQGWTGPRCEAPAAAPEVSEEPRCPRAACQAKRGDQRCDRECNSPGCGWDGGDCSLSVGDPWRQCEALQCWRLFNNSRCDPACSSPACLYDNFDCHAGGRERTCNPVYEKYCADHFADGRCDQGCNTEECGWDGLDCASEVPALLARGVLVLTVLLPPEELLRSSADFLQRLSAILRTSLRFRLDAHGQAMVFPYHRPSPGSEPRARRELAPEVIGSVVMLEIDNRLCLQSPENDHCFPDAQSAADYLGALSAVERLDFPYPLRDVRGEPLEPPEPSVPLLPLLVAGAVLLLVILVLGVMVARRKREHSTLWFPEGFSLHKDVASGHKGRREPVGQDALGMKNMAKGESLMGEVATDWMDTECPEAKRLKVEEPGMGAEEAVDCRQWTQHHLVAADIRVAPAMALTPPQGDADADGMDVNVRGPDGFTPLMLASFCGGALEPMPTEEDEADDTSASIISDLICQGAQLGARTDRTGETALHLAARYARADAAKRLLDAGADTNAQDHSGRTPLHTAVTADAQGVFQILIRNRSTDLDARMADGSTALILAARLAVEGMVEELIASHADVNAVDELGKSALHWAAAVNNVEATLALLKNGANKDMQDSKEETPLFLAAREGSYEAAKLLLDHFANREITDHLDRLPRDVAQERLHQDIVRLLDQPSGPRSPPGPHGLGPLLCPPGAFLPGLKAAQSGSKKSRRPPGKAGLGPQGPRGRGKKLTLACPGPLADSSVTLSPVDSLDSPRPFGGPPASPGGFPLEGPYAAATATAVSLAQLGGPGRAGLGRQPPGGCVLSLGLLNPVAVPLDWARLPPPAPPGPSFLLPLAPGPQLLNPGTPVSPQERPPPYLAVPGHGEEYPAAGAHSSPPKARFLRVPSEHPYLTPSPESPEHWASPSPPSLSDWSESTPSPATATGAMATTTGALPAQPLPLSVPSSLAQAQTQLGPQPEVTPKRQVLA
`N#Cc1ccc(NN2C(C(O)c3ccc(Br)cc3)C=CC3C(=O)N(c4ccccc4)C(=O)C32)cc1` (configuration not stated) gave a composite z-score of 1.01.
The compound `CC1CC/C=C\[C@H]2OC34C=CCN(c5ccc(Cl)cc5)C(=O)[C@H]3N(C(C)CO)C(=O)[C@]4(C)C2C(=O)O1` (some centres not stated) showed a composite z-score of -0.984.
The compound `CO[C@H]1O[C@H](CO)[C@@H](OC(=O)Nc2ccc(Br)cc2)[C@@H]2OC(=O)[C@@H](Cc3ccccc3)C/C=C/C[C@H](Cc3ccccc3)C(=O)O[C@@H]12` returned a composite z-score of 0.464.
Regarding `CCOC(=O)C[C@H]1[C@H](OC(=O)c2cc3ccccc3oc2=O)[C@@H](NC(=O)c2ccccc2)c2cc(OCCCO)ccc2N1C(=O)c1ccccc1`, the composite z-score stood at 0.819.
The same measure, in the same setting: next, `O=C1OCCC=C[C@H]2OC34C=CCN(c5ccc6ccccc6c5)C(=O)[C@H]3N(CCCO)C(=O)[C@@H]4C12` (some centres not stated): -1.19.
In turn, `O=C1C2C=CC(C(O)C3CC=CCC3)N(Nc3ccccc3)C2C(=O)N1c1ccccc1` (configuration not stated) came in with a composite z-score of 1.06.
On to `Cc1ccc(S[C@]2(C(=O)NC(C)C)CC(=O)N(Cc3cc(C(F)(F)F)cc(C(F)(F)F)c3)[C@@H]2c2ccc(CO)cc2)cc1`, for which the composite z-score is -1.27.
`CCOC(=O)C[C@H]1[C@H](OC(=O)c2ccccc2-c2ccccc2)[C@@H](NC(=O)c2ccc3ccccc3n2)c2cc(OCCCO)ccc2N1C(=O)Cc1ccc(OC)cc1` displayed a composite z-score of 0.384.
Take `CC(C)c1ccc(NN2C(C(O)c3ccc(C#N)cc3)C=CC3C(=O)N(c4ccccc4)C(=O)C32)cc1` (configuration not stated): the composite z-score was found to be 1.07.
Same read-out and setting: for `CCC#CCN(Cc1ccccc1Br)[C@H](/C=C/C1CC1)[C@@H](O)Cc1ccccc1` the value was -0.838.
`C=C[C@@H](OC)[C@H](OC(=O)Nc1ccc(OC)cc1)c1ccc(O)c(F)c1` gave a composite z-score of 0.0981.
`C=CCC(OC(C)=O)[C@@H]1[C@@H](N(Cc2ccc(-c3cccc(C(F)(F)F)c3)o2)C(=O)c2ccc(-c3ccccc3)cc2)c2cc(OCCCO)ccc2N1C(=O)Cc1ccc2ccccc2c1` (some centres not stated) showed a composite z-score of -0.3.
Still for that read-out and setting: for `CCOC(=O)C1=C[C@@H](c2ccccc2)N(S(=O)(=O)c2ccc(C)cc2)[C@H]1c1ccc(OC)cc1` the value was 1.14; for `CS(=O)(=O)CCOC(=O)C1=CC(CCCO)=CC(c2ccc(CN3CCCC3)cc2)N(Cc2sc3ccccc3c2Cl)C=C1C(=O)OCCS(C)(=O)=O` (configuration not stated), 1.04.
Same read-out and setting: next, `CCOC(=O)C[C@H]1[C@H](OC(=O)Cc2ccc3c(c2)OCO3)[C@@H](NC(=O)c2ccc3ccccc3n2)c2cc(OCCCO)ccc2N1C(=O)c1ccc2ccccc2n1`: 0.497; `C=CCC(OC(C)=O)[C@@H]1[C@@H](N(Cc2ccc(-c3ccccc3)cc2)C(=O)c2ccc(-c3ccccc3)cc2)c2cc(OCCCO)ccc2N1C(=O)c1ccc2ccccc2c1` (some centres not stated): 0.306.
Compound `Cc1ccc(NN2C(C(O)c3c(F)cccc3Cl)C=CC3C(=O)N(C4CCCCC4)C(=O)C32)cc1` (configuration not stated) yielded a composite z-score of 1.05.
The same measure, in the same setting: for `CN(C)C(=O)[C@]1(Cc2ccccc2CN=[N+]=[N-])N=C(c2ccc(OCCCO)cc2)O[C@@H]1c1ccccc1` the value was 0.439; for `Cc1ccc(S[C@]2(C(=O)O)CC(=O)N(C3CCCCC3)[C@@H]2c2ccc(CO)cc2I)cc1`, 0.754; for `CCOC(=O)C[C@H]1[C@H](OC(=O)c2cc3ccccc3oc2=O)[C@@H](NC(=O)CC(C)C)c2cc(OCCCO)ccc2N1C(=O)c1ccc2ccccc2n1`, 0.982.
Compound `CCOC(=O)C[C@H]1[C@H](OC(=O)c2ccc(-c3ccccc3)cc2)[C@@H](NC(=O)CC(C)C)c2cc(OCCCO)ccc2N1C(=O)c1ccc2ccccc2n1` registered a composite z-score of 0.753.
Still for that read-out and setting: for `CCOC(=O)C[C@H]1[C@H](OC(=O)c2ccc(C(=O)c3ccccc3)cc2)[C@@H](NC(=O)c2ccc3ccccc3n2)c2cc(OCCCO)ccc2N1C(=O)Cc1ccc(OC)cc1` the value was 0.312; for `COc1ccc([Si](C)(C)[C@@H]2[C@@H](CC(=O)N(CCO)Cc3ccccc3)O[C@]3(C(=O)N(Cc4cccc(N5CCCCC5=O)c4)c4ccccc43)[C@H]2C)cc1`, 0.948.
The compound `COC(=O)[C@]1(CCS(=O)(=O)c2ccccc2)N=C(c2ccc(OCCCO)cc2)O[C@@H]1c1ccccc1N=[N+]=[N-]` gave a composite z-score of 1.04.
Regarding `COC(=O)[C@@]1(Cc2ccccc2)[C@H]2c3cc(C(=O)N4CCCC4)n(CCc4ccccn4)c3C[C@H]2CN1C(=O)c1ccccc1`, the composite z-score amounted to 0.915.
As to `CCCN1C(=O)[C@@]2(Cc3ccccc31)N=C(c1ccc(OCCCO)cc1)O[C@H]2c1ccccc1`, the composite z-score was found to be 0.355.
`COC(=O)[C@@]1(Cc2ccc(F)cc2)[C@H]2c3cc(C(=O)N(C)C)n(Cc4ccc(OC(F)(F)F)cc4)c3C[C@H]2CN1C(=O)c1ccccc1` came in with a composite z-score of -0.0482.
Same read-out and setting: next, `CC(=O)N1CC2(CC2)CC1c1ccccc1` (configuration not stated): 0.251; `CC(C)[Si](C#CCCCC#N)(O[C@H](c1ccccc1)c1cn(Cc2ccccc2)nn1)C(C)C`: 1.09; `COCCOC(=O)N1C(=O)[C@@]2(c3cc(C#CC4(O)CCCCCC4)ccc31)[C@H](c1ccc(O)cc1)N1[C@H](c3ccccc3)[C@H](c3ccccc3)OC(=O)[C@H]1[C@@H]2C(=O)N1CCN(c2ncccn2)CC1`: 0.987.
In turn, `CC1=C2[C@@H](CCc3ccccc3)OB(O)C[C@@H]2[C@@H]2C(=O)N(Cc3ccccc3)C(=O)[C@@H]2C1` yielded a composite z-score of 0.57.
For `CCOC(=O)C[C@H]1[C@H](OC(=O)Cc2ccc3c(c2)OCO3)[C@@H](NC(=O)C2CCCCC2)c2cc(OCCCO)ccc2N1C(=O)c1ccccc1`, the composite z-score was determined as 0.255.
In turn, `COCCCNC(=O)[C@@]1(CCC(=O)OC(C)(C)C)N=C(c2ccc(OCCCO)cc2)O[C@H]1c1ccccc1N=[N+]=[N-]` came in with a composite z-score of 0.377.
`[N-]=[N+]=Nc1ccccc1C[C@]1(C(=O)NCC(O)CO)COC(c2ccc(OCCCO)cc2)=N1` (some centres not stated) showed a composite z-score of -1.26.
Same read-out and setting: for `CCCC[C@@H](O)C1=C(COC)C[C@H]2C(=O)N(C)C(=O)[C@H]2[C@H]1CO` the value was -0.277.
`CCCCCCc1nc(Cc2cc(OC)c(OC)c(OC)c2)cc2c1[Si](C(C)C)(C(C)C)OC2` yielded a composite z-score of -0.0693.
